About 8,800 targets were measured; listed, in parts, are those with a hit and a random draw of the rest. About 0.5% of all pairs of compound and target were hits. Values without a mark were called inactive.

Sequence of UniProt P35611 (P35611 whole entry, looked up): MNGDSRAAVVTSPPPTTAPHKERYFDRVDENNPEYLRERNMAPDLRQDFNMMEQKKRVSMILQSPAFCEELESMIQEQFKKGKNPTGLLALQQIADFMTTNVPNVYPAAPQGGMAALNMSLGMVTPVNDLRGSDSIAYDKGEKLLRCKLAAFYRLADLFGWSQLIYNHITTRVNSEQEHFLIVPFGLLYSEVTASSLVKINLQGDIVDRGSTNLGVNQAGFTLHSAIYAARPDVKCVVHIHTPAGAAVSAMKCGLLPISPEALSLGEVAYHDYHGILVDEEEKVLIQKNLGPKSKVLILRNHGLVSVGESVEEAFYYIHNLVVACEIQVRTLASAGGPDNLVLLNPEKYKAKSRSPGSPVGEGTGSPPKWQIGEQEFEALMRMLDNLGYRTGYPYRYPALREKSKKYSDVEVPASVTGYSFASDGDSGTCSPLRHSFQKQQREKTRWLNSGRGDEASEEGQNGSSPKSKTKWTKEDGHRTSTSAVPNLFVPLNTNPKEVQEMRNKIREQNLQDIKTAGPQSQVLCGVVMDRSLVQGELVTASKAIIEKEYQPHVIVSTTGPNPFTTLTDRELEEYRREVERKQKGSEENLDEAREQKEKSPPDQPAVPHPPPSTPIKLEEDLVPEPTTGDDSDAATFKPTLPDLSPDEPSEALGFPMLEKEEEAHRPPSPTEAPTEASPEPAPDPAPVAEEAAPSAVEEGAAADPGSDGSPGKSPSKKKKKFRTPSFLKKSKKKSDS
Sequence of UniProt P05091 (P05091 whole entry, looked up): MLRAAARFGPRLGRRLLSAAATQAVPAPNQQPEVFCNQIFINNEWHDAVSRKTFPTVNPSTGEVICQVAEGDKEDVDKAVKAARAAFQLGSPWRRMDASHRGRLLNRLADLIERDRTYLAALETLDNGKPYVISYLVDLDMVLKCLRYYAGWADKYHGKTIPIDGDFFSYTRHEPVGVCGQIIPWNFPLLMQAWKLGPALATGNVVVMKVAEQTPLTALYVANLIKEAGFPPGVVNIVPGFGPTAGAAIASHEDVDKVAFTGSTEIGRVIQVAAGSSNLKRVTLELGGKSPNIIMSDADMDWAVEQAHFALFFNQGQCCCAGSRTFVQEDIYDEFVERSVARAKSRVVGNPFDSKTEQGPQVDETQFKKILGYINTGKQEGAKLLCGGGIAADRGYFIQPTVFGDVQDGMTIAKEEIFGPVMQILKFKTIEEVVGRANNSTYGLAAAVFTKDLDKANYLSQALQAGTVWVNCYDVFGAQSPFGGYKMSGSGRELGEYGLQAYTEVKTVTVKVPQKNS
Sequence of UniProt Q9UG63 (Q9UG63 whole entry, looked up): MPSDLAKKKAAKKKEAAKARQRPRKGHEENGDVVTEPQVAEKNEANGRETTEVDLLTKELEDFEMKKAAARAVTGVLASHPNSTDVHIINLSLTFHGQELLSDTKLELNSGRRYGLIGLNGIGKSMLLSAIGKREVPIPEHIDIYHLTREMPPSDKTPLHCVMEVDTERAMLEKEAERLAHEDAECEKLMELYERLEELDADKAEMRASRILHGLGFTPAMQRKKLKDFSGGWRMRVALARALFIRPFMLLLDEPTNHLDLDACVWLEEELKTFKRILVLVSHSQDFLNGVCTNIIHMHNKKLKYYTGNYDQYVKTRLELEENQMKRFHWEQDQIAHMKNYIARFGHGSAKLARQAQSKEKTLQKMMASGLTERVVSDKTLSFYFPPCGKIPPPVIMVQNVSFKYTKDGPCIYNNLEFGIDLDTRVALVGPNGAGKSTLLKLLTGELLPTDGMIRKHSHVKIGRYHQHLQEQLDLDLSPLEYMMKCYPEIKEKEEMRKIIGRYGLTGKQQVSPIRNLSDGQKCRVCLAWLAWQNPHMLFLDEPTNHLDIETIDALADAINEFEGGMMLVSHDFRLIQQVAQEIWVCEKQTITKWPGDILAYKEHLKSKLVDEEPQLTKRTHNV
Sequence of UniProt P78536 (P78536 whole entry, looked up): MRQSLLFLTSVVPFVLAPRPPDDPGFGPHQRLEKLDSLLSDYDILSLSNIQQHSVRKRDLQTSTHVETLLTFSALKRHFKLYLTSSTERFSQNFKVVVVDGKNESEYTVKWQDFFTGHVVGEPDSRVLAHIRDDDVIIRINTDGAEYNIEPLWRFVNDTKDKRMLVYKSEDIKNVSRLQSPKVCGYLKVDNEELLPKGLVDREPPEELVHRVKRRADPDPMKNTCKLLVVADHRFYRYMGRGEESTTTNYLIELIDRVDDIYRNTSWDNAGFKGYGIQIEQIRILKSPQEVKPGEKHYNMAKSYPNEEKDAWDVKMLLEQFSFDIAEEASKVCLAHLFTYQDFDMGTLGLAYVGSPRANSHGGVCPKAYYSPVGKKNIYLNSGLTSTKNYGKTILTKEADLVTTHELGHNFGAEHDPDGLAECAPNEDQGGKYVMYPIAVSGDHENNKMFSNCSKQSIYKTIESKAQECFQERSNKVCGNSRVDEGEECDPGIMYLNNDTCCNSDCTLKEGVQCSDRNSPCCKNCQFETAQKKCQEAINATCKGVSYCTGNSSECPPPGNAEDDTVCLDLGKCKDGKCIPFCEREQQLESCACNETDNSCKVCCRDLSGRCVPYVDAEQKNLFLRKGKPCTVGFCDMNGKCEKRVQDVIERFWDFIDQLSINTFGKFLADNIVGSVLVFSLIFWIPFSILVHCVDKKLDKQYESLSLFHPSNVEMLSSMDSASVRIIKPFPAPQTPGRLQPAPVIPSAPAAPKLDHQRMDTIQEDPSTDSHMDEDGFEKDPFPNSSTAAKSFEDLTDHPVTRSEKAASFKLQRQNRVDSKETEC
Sequence of UniProt P27144 (P27144 whole entry, looked up): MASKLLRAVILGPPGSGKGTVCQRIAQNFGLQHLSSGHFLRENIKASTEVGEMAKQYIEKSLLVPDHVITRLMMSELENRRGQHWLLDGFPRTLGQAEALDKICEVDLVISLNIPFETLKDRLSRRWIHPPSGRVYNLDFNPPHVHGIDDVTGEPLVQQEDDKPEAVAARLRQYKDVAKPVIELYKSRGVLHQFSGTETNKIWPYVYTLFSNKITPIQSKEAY
Sequence of UniProt O00116 (O00116 whole entry, looked up): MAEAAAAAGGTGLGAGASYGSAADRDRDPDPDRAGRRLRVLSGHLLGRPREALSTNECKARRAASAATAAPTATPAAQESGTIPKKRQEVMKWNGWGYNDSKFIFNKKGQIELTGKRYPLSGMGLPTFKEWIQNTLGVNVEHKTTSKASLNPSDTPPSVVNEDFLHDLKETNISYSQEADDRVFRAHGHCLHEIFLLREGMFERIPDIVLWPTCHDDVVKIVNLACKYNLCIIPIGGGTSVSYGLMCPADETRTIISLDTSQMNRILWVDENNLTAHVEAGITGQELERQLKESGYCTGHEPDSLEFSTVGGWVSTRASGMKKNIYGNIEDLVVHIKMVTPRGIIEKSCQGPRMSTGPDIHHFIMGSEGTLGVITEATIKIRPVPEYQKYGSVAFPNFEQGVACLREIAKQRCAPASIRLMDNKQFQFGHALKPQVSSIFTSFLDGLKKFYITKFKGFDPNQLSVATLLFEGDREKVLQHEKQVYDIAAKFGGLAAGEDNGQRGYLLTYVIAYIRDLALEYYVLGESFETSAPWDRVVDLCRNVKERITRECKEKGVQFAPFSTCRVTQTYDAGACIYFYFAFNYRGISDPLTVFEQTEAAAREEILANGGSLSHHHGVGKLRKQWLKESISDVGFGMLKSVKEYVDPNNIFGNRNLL
Sequence of UniProt Q9UNA0 (Q9UNA0 whole entry, looked up): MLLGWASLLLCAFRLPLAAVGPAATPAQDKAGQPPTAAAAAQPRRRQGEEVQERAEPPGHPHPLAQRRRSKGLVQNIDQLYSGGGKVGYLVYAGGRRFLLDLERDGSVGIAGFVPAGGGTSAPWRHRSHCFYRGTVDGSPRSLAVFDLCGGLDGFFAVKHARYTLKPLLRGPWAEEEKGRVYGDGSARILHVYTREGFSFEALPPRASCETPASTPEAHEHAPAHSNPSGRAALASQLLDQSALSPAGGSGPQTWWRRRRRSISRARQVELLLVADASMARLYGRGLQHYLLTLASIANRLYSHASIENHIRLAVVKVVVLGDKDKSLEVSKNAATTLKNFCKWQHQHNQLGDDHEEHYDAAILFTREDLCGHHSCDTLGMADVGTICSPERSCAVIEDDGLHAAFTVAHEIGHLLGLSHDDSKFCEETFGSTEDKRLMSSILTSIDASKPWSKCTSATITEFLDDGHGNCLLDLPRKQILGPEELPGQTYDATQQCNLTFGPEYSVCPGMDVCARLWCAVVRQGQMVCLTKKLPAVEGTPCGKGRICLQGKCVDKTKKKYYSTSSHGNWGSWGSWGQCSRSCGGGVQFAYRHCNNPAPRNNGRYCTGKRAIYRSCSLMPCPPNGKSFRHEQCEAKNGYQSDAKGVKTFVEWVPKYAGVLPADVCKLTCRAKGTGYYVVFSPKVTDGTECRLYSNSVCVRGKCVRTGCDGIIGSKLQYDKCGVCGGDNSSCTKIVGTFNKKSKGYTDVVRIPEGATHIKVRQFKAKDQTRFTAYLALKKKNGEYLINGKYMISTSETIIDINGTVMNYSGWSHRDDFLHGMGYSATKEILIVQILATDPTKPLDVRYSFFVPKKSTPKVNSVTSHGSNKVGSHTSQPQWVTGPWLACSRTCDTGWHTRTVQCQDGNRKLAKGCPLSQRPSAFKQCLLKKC
Sequence of UniProt Q16186 (Q16186 whole entry, looked up): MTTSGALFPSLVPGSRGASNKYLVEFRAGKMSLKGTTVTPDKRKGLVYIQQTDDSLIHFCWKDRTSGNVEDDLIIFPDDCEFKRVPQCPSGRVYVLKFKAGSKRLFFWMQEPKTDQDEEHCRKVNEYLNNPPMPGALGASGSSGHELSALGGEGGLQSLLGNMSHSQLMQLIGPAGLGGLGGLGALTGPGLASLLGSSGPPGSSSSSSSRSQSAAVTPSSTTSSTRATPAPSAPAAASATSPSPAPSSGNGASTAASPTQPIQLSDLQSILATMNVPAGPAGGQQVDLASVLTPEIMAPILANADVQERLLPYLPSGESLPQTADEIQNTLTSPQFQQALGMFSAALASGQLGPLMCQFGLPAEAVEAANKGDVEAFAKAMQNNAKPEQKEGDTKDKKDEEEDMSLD

Compound in this assay: C1=CC=C2C(=C1)C3=NNC4=CC=CC(=C43)C2=O
Description: log2 fold change, soluble protein after heating vs DMSO (PISA); higher = thermal stabilisation; K562 lysate, 10 uM; active = over 0.2 and 3.5 SD of the protein, either way, in both replicates (recomputed). The gist of the method:
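The values are log-two fold changes in thermal stability compared with solvent controls and come from duplicates. They were obtained by TMTpro 16plex LC-MS/MS, with channel sums equalised, on the supernatant after 21,000xg for 90 min. That supernatant came from crude K562 extract at 1 mg/mL protein treated with 10 μM compound for 30 min, heated for 3 min across 48°C-58°C, pooled and brought to 0.5% NP-40 at 4°C.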
Consider ADRM1 (UniProt Q16186), for which the log2 fold change is -0.088.

Turning to ADD1 isoform 3 (UniProt P35611), the log2 fold change was 0.011.

Consider AGGF1 (UniProt Q8N302), for which the log2 fold change is 0.057.

On to ANKRD40 (UniProt Q6AI12), for which the log2 fold change is -0.163.

As to AIMP1 isoform 2 (UniProt Q12904), the log2 fold change is -0.025.

Consider AMPD3 isoform 4 (UniProt Q01432), for which the log2 fold change is 0.027.

AGTPBP1 (UniProt Q9UPW5): the log2 fold change was -0.039.

Turning to AIFM2 (UniProt Q9BRQ8), the log2 fold change is 0.068.

As for ARL1 (UniProt P40616), the log2 fold change is -0.018.

Take ACSL1 (UniProt P33121): the log2 fold change was -0.04.

As for ACTBL2 (UniProt Q562R1), the log2 fold change was 0.024.

Take ALG13 (UniProt Q9NP73): the log2 fold change was -0.032.

In the case of AGPS (UniProt O00116), the log2 fold change is -0.082.

As to ARL15 (UniProt Q9NXU5), the log2 fold change is 0.005.

ALDH2 (UniProt P05091): the log2 fold change was 0.175.

Turning to ADAM17 (UniProt P78536), the log2 fold change was -0.115.

As to ABCF2 isoform 2 (UniProt Q9UG63), the log2 fold change is -0.042.

As to AK4 (UniProt P27144), the log2 fold change was 0.015.

On to ABCD3 (UniProt P28288), for which the log2 fold change was -0.031.

On to ADAMTS5 (UniProt Q9UNA0), for which the log2 fold change was -0.001.

Regarding ABHD16A (UniProt O95870), the log2 fold change was -0.016.

With AGO4 (UniProt Q9HCK5), the log2 fold change was -0.015.

With ALDH1B1 (UniProt P30837), the log2 fold change was 0.262 (active).

Values taken from the supplement of paper PMC10849652.
